Measured values: PubChem BioAssay (EPA / NIEHS)
Results filed as inconclusive are left out. Activity calls are given as the source filed them. How the source made its calls: active means hit-call score of the fitted dose curve at least 0.9, where 1 is the maximum; inconclusive means response in the unintended direction; inactive means score below 0.9.

Columns and labels:
[1] = target: sheep Cyclooxygenase-2 (Cox2), PTGS2 (gene 443460) (UniProt P79208); experiment: NVS_ENZ_oCOX2: NovaScreen (NVS) Enzymatic Assay for sheep Cyclooxygenase-2 (Cox2) (AID 2283231)
Procedure, shortened: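 Colorimetric absorbance read-out of COX activity, taken 0.66 hour post-dosing, using native protein from sheep placenta. Single-concentration duplicate screen (25 uM), then singleton concentration-response up to 50 uM for actives.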

[2] = system: guinea pig Leukotriene B4 Receptor (LTB4), gene 100379538; experiment: NVS_GPCR_gLTB4: NovaScreen (NVS) G Protein-Coupled Receptor Assay for guinea pig Leukotriene B4 Receptor (LTB4) (AID 2283247)
Procedure, shortened: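 Membranes from guinea pig spleen incubated 2 h with radioligand and compound; bound counts measured by filtration and scintillation. Screened first at 25 uM in duplicate, then actives titrated to a 50 uM top concentration relative to DMSO.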

[3] = target: rat Constitutive Nitric Oxide Synthase (CNOS), Nos1 (gene 24598) (UniProt P29476); experiment: NVS_ENZ_rCNOS: NovaScreen (NVS) Enzymatic Assay for rat Constitutive Nitric Oxide Synthase (CNOS) (AID 2283236)
Procedure, shortened: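 Single 25 uM duplicate screen, then concentration series to 50 uM for chemicals meeting threshold. Rat brain membrane-derived CNOS activity detected radiometrically by filtration and scintillation counting, 1 h after compound addition; DMSO as baseline.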

[4] = target: human Vascular Endothelial Growth Factor Receptor 2 (VEGFR2), KDR (gene 3791) (UniProt P35968); experiment: NVS_ENZ_hVEGFR2: NovaScreen (NVS) Enzymatic Assay for human Vascular Endothelial Growth Factor Receptor 2 (VEGFR2) (AID 2283230)
Procedure, shortened: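 Cell-free recombinant VEGFR2 kinase, fluorescent substrate with electrophoretic mobility-shift separation; read 1 h after dosing. Screened at 25 uM in duplicate, hits to concentration-response up to 50 uM; loss-of-signal versus DMSO.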

[5] = target: sheep Cyclooxygenase-1 (Cox1), PTGS1 (gene 443551) (UniProt P05979); experiment: NVS_ENZ_oCOX1: NovaScreen (NVS) Enzymatic Assay for sheep Cyclooxygenase-1 (Cox1) (AID 2283239);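 further: actives reduce cyclooxygenase activity so potencies are for inhibitors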
Procedure, shortened: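 Native ovine seminal vesicle protein serves as enzyme source in this biochemical assay. Colorimetric signal is recorded 0.66 h after chemical addition, and decreases versus the DMSO control define activity.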

[6] = NVS_GPCR_bNPY_NonSelective: NovaScreen (NVS) G Protein-Coupled Receptor Assay for bovine Neuropeptide Y (NPY) Receptor, Non-selective Binding (AID 2283245)
Procedure, shortened: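 Displacement of radioligand from bovine hippocampal membrane receptors, read by filtration and scintillation counting after 1 hour. Concentration-response to a top of 50 uM followed a 25 uM duplicate primary screen. Loss of signal versus DMSO.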

[7] = target: guinea pig Leukotriene D4 Receptor (LTD4), CYSLTR1 (gene 100135514) (UniProt Q2NNR5); experiment: NVS_GPCR_gLTD4: NovaScreen (NVS) G Protein-Coupled Receptor Assay for guinea pig Leukotriene D4 Receptor (LTD4) (AID 2283248)
Procedure, shortened: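 Guinea pig lung membrane preparation; bound radioligand measured by filter scintillation after 1 h, loss of signal versus DMSO marking displacement. Compounds tested at 25 uM in duplicate, hits retested to max 50 uM.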

[8] = system: bovine Histamine 1 Receptor (H1), gene 281231; experiment: NVS_GPCR_bH1: NovaScreen (NVS) G Protein-Coupled Receptor Assay for bovine Histamine 1 Receptor (H1) (AID 2283246)
Procedure, shortened: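 Hits from a 25 uM duplicate primary screen were retested in concentration series (top 50 uM); binding measured as scintillation-counted displacement of radioligand from bovine cerebellar membranes after 1 h, normalised to DMSO.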

[9] = target: Adenosine receptor A1 (Bos taurus) (UniProt P28190); experiment: NVS_GPCR_bAdoR_NonSelective: NovaScreen (NVS) G Protein-Coupled Receptor Assay for bovine Adenosine Receptor (AdoR), Non-selective Binding (AID 2283244)
Procedure, shortened: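 Cell-free binding with membranes from bovine striatum: radioligand displaced by test chemical, read after 1 h by filtration and scintillation. Single-point 25 uM duplicate primary, 50 uM top concentration in follow-up curves, DMSO baseline.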

[10] = target: bovine Dopamine Receptor (DR), Non-selective Binding, DRD1 (gene 281125) (UniProt Q95136); experiment: NVS_GPCR_bDR_NonSelective: NovaScreen (NVS) G Protein-Coupled Receptor Assay for bovine Dopamine Receptor (DR), Non-selective Binding (AID 2283241)
Procedure, shortened: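 Filter-based radioligand binding with bovine striatal membrane, incubated 1 h; DMSO as negative baseline. Initial duplicate single-point test at 25 uM preceded concentration series for actives.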

sheep Cyclooxygenase-1 (Cox1), PTGS1 (gene 443551), sequence (P05979 whole entry, looked up): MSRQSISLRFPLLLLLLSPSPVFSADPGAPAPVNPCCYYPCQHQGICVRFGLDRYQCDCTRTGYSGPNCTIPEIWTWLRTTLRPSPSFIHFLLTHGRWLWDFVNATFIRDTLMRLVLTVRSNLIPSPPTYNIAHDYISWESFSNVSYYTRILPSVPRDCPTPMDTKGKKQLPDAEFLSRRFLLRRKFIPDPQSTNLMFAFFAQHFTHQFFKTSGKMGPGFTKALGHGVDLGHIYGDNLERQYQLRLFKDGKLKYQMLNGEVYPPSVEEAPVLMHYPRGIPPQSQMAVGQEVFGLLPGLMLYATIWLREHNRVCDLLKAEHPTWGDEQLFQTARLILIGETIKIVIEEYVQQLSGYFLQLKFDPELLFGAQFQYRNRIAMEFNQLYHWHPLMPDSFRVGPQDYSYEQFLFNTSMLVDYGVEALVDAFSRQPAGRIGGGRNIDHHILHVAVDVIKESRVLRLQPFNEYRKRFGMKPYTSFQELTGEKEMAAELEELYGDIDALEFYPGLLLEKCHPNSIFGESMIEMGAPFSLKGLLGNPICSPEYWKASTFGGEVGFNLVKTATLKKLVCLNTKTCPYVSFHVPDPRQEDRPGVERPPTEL
guinea pig Leukotriene D4 Receptor (LTD4), CYSLTR1 (gene 100135514), sequence (Q2NNR5 whole entry, looked up): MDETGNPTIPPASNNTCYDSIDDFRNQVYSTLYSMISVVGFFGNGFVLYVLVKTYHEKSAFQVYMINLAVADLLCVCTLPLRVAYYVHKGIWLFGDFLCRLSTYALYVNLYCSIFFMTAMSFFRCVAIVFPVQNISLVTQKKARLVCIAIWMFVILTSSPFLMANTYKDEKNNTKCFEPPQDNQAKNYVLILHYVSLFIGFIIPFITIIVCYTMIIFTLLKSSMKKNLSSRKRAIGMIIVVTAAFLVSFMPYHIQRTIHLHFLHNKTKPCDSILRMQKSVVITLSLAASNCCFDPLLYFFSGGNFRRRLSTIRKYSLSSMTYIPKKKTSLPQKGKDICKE
rat Constitutive Nitric Oxide Synthase (CNOS), Nos1 (gene 24598), sequence (P29476 whole entry, looked up): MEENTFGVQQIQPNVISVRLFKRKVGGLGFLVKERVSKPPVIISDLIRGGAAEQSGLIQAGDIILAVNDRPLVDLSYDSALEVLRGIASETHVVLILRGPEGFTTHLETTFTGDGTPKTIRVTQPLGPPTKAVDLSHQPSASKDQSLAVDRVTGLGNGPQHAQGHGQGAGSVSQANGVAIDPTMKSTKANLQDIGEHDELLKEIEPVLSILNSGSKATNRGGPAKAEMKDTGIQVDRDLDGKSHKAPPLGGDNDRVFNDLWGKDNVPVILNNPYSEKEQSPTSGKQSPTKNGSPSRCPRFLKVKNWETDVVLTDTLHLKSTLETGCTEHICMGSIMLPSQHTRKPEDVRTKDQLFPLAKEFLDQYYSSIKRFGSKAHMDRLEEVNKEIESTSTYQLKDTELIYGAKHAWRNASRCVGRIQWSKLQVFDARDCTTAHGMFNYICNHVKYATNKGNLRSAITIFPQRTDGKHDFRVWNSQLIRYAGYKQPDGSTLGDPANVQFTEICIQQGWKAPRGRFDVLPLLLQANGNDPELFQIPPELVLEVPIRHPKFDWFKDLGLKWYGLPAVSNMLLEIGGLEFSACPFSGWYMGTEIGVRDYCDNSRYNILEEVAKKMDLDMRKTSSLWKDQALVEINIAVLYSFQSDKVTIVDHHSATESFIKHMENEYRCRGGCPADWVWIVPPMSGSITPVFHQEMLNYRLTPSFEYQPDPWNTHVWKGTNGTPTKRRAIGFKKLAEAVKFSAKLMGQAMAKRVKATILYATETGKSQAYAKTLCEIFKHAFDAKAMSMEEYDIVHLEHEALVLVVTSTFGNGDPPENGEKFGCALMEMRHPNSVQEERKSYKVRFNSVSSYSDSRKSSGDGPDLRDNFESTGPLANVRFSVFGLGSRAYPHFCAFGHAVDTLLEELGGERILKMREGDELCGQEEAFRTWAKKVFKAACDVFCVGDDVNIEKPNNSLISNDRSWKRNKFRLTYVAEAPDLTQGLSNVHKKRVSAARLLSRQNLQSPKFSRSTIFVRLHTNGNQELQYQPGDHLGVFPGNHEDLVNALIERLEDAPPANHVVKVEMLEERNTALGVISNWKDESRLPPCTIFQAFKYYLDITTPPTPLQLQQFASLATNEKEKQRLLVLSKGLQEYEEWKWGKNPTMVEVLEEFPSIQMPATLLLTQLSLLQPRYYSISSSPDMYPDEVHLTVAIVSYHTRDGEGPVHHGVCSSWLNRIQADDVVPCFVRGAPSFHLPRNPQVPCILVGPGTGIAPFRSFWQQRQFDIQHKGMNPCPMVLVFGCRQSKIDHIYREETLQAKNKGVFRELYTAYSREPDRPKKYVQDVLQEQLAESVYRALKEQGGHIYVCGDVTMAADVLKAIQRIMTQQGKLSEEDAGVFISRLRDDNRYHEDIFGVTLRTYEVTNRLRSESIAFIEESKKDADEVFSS
human Vascular Endothelial Growth Factor Receptor 2 (VEGFR2), KDR (gene 3791), sequence (P35968 whole entry, looked up): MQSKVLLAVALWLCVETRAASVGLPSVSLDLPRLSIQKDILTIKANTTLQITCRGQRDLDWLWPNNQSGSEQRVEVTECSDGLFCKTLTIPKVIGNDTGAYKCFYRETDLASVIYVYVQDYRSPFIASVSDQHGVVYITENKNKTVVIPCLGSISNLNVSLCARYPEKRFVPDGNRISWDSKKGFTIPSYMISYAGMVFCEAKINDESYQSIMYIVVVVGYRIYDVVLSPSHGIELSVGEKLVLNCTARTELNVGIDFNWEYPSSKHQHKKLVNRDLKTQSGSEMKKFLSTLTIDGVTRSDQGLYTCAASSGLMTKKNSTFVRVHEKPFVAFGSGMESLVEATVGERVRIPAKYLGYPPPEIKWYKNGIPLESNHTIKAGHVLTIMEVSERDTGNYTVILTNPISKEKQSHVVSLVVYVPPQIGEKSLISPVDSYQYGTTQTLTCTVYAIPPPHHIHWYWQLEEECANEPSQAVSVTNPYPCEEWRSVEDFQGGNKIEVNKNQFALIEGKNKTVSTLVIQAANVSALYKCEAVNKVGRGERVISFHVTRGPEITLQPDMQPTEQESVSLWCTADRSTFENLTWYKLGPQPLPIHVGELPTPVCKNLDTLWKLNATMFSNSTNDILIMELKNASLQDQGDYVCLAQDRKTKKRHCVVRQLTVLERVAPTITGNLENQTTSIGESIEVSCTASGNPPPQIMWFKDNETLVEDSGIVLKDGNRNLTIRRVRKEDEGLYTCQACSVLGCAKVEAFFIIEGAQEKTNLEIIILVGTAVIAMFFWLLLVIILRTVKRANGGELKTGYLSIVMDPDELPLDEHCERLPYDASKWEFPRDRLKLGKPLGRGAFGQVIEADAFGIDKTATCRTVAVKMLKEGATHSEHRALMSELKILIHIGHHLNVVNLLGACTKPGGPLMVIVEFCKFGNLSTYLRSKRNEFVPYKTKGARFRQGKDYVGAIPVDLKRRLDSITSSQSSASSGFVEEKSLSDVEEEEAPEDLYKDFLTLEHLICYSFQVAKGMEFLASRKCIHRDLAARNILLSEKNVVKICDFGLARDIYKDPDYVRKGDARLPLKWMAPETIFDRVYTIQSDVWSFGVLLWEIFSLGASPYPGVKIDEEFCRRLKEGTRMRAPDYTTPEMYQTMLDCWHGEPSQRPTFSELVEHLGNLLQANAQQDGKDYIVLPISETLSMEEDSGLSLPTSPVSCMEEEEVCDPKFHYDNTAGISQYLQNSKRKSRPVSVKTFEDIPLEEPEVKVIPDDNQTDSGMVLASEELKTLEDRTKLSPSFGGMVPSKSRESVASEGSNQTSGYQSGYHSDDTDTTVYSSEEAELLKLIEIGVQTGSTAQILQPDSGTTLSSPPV
sheep Cyclooxygenase-2 (Cox2), PTGS2 (gene 443460), sequence (P79208 whole entry, looked up): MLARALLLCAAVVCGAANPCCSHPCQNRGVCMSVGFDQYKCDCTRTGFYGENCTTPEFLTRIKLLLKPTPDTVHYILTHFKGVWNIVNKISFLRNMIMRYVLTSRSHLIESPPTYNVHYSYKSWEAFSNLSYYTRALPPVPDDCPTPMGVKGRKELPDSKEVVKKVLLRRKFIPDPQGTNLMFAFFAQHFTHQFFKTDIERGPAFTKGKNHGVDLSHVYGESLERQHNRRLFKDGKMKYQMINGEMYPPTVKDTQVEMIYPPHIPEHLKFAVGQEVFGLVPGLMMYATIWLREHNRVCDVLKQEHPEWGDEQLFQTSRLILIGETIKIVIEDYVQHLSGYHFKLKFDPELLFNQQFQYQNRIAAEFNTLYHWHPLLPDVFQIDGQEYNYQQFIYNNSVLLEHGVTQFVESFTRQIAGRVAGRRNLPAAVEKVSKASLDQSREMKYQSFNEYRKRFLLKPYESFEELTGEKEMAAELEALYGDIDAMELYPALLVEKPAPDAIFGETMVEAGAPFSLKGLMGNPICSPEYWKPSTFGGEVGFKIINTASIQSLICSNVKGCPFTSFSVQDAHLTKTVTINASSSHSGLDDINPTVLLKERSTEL
Adenosine receptor A1 (Bos taurus), sequence (P28190 whole entry, looked up): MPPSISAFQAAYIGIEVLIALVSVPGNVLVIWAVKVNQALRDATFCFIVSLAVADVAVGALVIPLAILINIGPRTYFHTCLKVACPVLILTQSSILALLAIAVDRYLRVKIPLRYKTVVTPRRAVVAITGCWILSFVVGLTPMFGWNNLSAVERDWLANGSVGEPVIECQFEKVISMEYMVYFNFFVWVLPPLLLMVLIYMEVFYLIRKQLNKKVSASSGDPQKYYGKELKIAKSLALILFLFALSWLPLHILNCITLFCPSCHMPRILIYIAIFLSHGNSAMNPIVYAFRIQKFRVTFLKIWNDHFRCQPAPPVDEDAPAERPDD

## CCCOC(=O)c1ccc(O)cc1
[1]
  AC50: 25 µM (active)
[2]
  outcome: inactive

## CC(C)CCCCCCOC(=O)CCCCC(=O)OCCCCCCC(C)C
[3]
  outcome: inactive

## Oc1cc2ccccc2c2ccccc12
[4]
  AC50: 7.7 µM (active)
[5]
  AC50: 27.7 µM (active)

## Cc1oc(-c2ccccc2)nc1CCOc1ccc(C[C@H](Nc2ccccc2C(=O)c2ccccc2)C(=O)O)cc1
[5]
  AC50: 26.5 µM (active)
[6]
  outcome: inactive
[2]
  outcome: inactive
[7]
  outcome: inactive

## CCc1ccc(CCOc2ccc(CC3SC(=O)NC3=O)cc2)nc1 (stereo not given)
[3]
  AC50: 4.25 µM (active)

## CCCOc1sc(C(=O)N2CCC(c3cc(CN)ccc3F)CC2)c(C)c1Br
[4]
  outcome: inactive
[3]
  outcome: inactive
[6]
  AC50: 36.3 µM (active)

## C#C[C@]1(O)CC[C@H]2[C@@H]3CCC4=CC(=O)CC[C@@H]4[C@H]3CC[C@@]21C
[8]
  outcome: inactive

## CC(C)(C)c1ccc(O)c(C(C)(C)C)c1
[4]
  outcome: inactive
[9]
  outcome: inactive

## CCN(CC)CCNc1ccc(CNC=O)c2sc3ccc(OC)cc3c(=O)c12
[4]
  outcome: inactive
[9]
  AC50: 4.38 µM (active)

## Cc1cc(CCN2CCN(c3nsc4ccccc34)CC2)cc2c1NC(=O)CC2(C)C
[9]
  outcome: inactive
[2]
  outcome: inactive
[7]
  outcome: inactive

## CC[C@H](C)[C@@H](C(=O)O)n1sc2ccccc2c1=O
[2]
  outcome: inactive
[7]
  outcome: inactive

## c1ccc2c(c1)ccc1ccccc12
[3]
  AC50: 1.16 µM (active)

## NC(=O)N1C(=O)C(C(=O)c2cc(Cl)cs2)c2cc(F)c(Cl)cc21 (stereo not given)
[3]
  outcome: inactive
[9]
  outcome: inactive
[2]
  AC50: 0.585 µM (active)

## COc1ccc([N+](=O)[O-])cc1N
[5]
  AC50: 12.2 µM (active)

## CC(=O)NC1(c2cccc(F)c2)CCN(CC[C@@]2(c3ccc(Cl)c(Cl)c3)CN(c3ccccc3)C(=O)CO2)CC1
[10]
  AC50: 11.3 µM (active)

## N#C[C@@H]1CC(F)(F)CN1C(=O)CNC1CC2CCC(C1)N2c1ncccn1 (stereo not given in full)
[5]
  outcome: inactive

## CN1CCN(c2ccccc2/C=C2\SCCN(c3ccc(Cl)c(Cl)c3)C2=O)CC1
[3]
  outcome: inactive

## O=C(O)Cc1cc(I)c(Oc2cc(I)c(O)c(I)c2)c(I)c1
[4]
  outcome: inactive
[9]
  outcome: inactive

## OC1CCCCC1
[1]
  outcome: inactive

## CCCCCCCCCCCCc1ccccc1S(=O)(=O)O
[4]
  AC50: 39.2 µM (active)
[5]
  AC50: 9.01 µM (active)
[2]
  AC50: 7.5 µM (active)
[7]
  AC50: 25 µM (active)

## c1ccc2cc3c(ccc4ccccc43)cc2c1
[10]
  AC50: 32.8 µM (active)
[8]
  outcome: inactive

## Oc1cccc(O)c1
[5]
  AC50: 10.4 µM (active)

## Nc1cccc2c(N)cccc12
[9]
  outcome: inactive

## CCCCCCCC(=O)O
[7]
  outcome: inactive

## NC(=O)N(O)[C@@H]1C=C[C@H](Oc2cccc(Oc3ccc(F)cc3)c2)C1
[1]
  outcome: inactive
[5]
  outcome: inactive
